Compound activity: PubChem BioAssay, University of Kansas High Throughput Screening Laboratory
mHTT CaM bind: inhibitors of human mutant huntingtin-calmodulin interaction. P42858. AlphaScreen His-mHTT/GST-CaM binding, luminescence. inhibition, % at 15 µM. actives 3.6% (n = 190,000)
Pf apPOL block: Pf-apPOL DNA polymerase inhibition; Recombinant Pf-apPOL, molecular beacon fluorescence, 1.5 h; inhibition, % at 10 µM; actives 0.25% (n = 210,000); AID 1794808
A number is an active result; - = inactive; . = no result shown; + = active, no number; ! = not confirmed by another sample. Shown is part of a subset that was picked to be rich in hits. Cut-off read from the data, not from the text of the source: active = inhibition above about 50%; inactive = the rest.

SMILES	mHTT CaM bind	Pf apPOL block
CCc1ccc(NC(=O)CSc2nc3c(c(=O)n2-c2ccccc2)SCC3)cc1	-	-
O=[N+]([O-])c1cccc(S(=O)(=O)N2CCSC2c2ccccc2Cl)c1 (stereo not drawn)	-	-
N#CC1C(c2ccc3ccccc3n2)=CN(CC(=O)c2ccc([N+](=O)[O-])cc2)c2ccccc21 (stereo not drawn)	-	75.4
COc1ccc(Cl)cc1NC(=O)C(=O)NCc1cccnc1	-	-
CC(C)(C)c1ccc(OCC(=O)N2CCCCC2CCN2CCCC2)cc1 (stereo not drawn)	-	-
CN1CCCc2cc(CCNC(=O)C(=O)NCc3cccs3)ccc21	-	-
CCOc1ccc(N(CC)C(=O)c2nc(C)n(C3CCN(S(C)(=O)=O)CC3)c2C)cc1	-	-
Cc1cc(NC(=O)c2ccccc2)cc(NC(=O)c2ccccc2)c1C	-	51.8
CCCN(CCC)C(=O)CSc1nc2n[nH]c(C)c2c(=N)n1-c1ccc(OCC)cc1	-	-
CCc1ccc(C2CC(c3ccccc3OC)n3ncnc3N2)cc1 (stereo not drawn)	-	-
N/C(=N\OC(=O)c1ccc(Br)o1)c1ccncc1	-	-
Oc1ccccc1-c1cc(-c2ccc(Br)cc2)n[nH]1	-	-
CC1CCCCN1c1nc(Cl)nc(N2CCCCC2C)n1 (stereo not drawn)	100	-
CC(C)(C)c1nnc(NC(=O)C2CC(=O)N(CCc3c[nH]c4ccc(Cl)cc34)C2)s1 (stereo not drawn)	55	-
Cc1nc(NCC(C)C)c2cnn(-c3ccc(F)cc3)c2n1	-	-
O=C(C1CCCN(c2nccc3sccc23)C1)N1CCN(c2ccccc2F)CC1 (stereo not drawn)	89.8	-
CN(C)C(=O)c1cc2c(s1)CCC(C(=O)NCCCN1CCOCC1)C2 (stereo not drawn)	-	-
COC(=O)c1ccc(C(=O)Nc2nnc(-c3ccn(C(C)C)n3)o2)cc1	65	-
CC(=O)Nc1ccc(S(=O)(=O)N2CCN(C)C(c3ccc(F)cc3)C2)cc1 (stereo not drawn)	-	-
COc1ccc(C)cc1NC(=O)CN(c1cccc([N+](=O)[O-])c1)S(=O)(=O)c1ccccc1	-	-
O=C(c1ccsc1)N1CCN(c2nnc3c(Cl)cccn23)CC1	-	-
COc1cc(/C=C(\C#N)c2ccc([N+](=O)[O-])cc2)ccc1O	-	-
CCCc1cc(C2CCCN2C(=O)Cc2ccccc2F)no1 (stereo not drawn)	-	-
O=C(Cc1ccc(F)cc1)Nc1nnc(C2CC(=O)N(c3ccc(Cl)cc3)C2)o1 (stereo not drawn)	67	-
CC(C)(C)c1ccc(S(=O)(=O)NCCC2CCN(C(=O)c3ccccc3)CC2)cc1	-	-
SMILES	mHTT CaM bind	Pf apPOL block
CC(C)n1cc2cc(C(=O)N3CCN(CC(=O)N4CCCC4)CC3)sc2c1	-	-
CCCN1CCC(=O)N([C@H](COc2ccccc2)c2ccccc2)CC1	-	-
O=C(Nc1cccc(Br)c1)c1ccc2nc(N3C(=O)CCC3=O)sc2c1	55.2	-
Cc1ccc(O)c(N=Cc2cc3c(cc2[N+](=O)[O-])OCO3)c1	99.0	-
Cc1ccc(S(=O)(=O)N=C2NC(=O)/C(=C/c3ccccn3)S2)cc1	-	-
OCCn1c(-c2ccc(Cl)cc2)csc1=Nc1ccccc1	69	-
COc1ccc(C(=O)N2CC(=O)Nc3ccc(Cl)cc3C2c2ccc(F)cc2)c(OC)c1 (stereo not drawn)	-	-
COc1ccc([N+](=O)[O-])cc1C1=N/C(=C/c2ccccc2[N+](=O)[O-])C(=O)O1	-	-
N/C(=N\N=C(/N)c1ccccn1)c1ccccn1	+	-
CS(=O)(=O)N(Cc1ccccc1)c1ccc(C(=O)Nc2ccc(F)cc2)cc1	-	-
COc1ccccc1C=C1Oc2c(ccc3c2CN(Cc2ccncc2)CO3)C1=O	-	-
CCNC(=O)Nc1cccnc1N1CCOCC1	-	-
CCc1nn2cc(-c3ccc(Cl)cc3)nc2s1	-	-
CC(C)COC(=O)Oc1c(Cl)cc2oc(=O)sc2c1[N+](=O)[O-]	82	-
O=C(c1ccccn1)N1CCCC2(C1)Nc1ccccc1NC2=NCc1ccccc1 (stereo not drawn)	-	-
O=c1c2c(nc(SCc3ccccn3)n1CCc1ccccc1)CCS2	-	-
O=C(c1ccoc1)N1CCCC2(C1)Nc1ccccc1NC2=NCc1ccccc1 (stereo not drawn)	99.7	-
COc1cccc(NC(=O)CSc2nnc(Cc3ccccc3)n2C)c1	73.3	-
Cc1cc(C)n(CC(=O)NCc2ccc(OC(F)(F)F)cc2)n1	-	-
COC(CNC(=O)c1ccc(N2CCCCCC2)c([N+](=O)[O-])c1)OC	-	-
Cc1cc(C)n(-c2nc(N3CCOCC3)nc(C)c2[N+](=O)[O-])n1	-	68.9!
O=C1NC(=Nc2ccccc2)S/C1=C/c1cccc(O)c1	-	-
Cc1n[nH]c(C)c1Sc1ccccc1N=Cc1c(C)[nH]n(-c2ccccc2)c1=O	88	-
